# Calpain2 inh = inhibitors of pig calpain II; AID 1236; inhibition, % at 16 µM; hit rate 0.37% among 220,000; purified calpain II, fluorogenic peptide substrate, 30 min;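 active = inhibition above about 50%, limit read from the data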
# Bim-Mcl-1 = inhibitors of Bim-Mcl-1 interaction, human | Q07820 | Bead-based flow cytometry, Bim peptide-Mcl-1 binding | inhibition, % at 10 µM | hit rate 0.1% among 190,000; in the data active = inhibition above about 40%;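 also: 0% = no compound tracer wells and 100% = peptide blocker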
# NCF1 inh = blocks human p47phox regulatory protein of NADPH oxidases. P14598. p47phox/p22phox peptide binding, fluorescence polarization, 2 h. inhibition, % at 24.7 µM. hit rate 0.53% among 220,000. AID 1274;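 active = inhibition above about 30%, limit read from the data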;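 also: 0% = p47phox with labelled peptide and 100% = labelled peptide alone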
# Mcl1-Noxa inh = disrupts binding of human Mcl-1 to Noxa peptide. Q07820. TR-FRET Mcl-1/Noxa peptide binding, 2 h. inhibition, % at 21.7 µM. hit rate 1.5% among 220,000. AID 1022;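 active = compounds that cut the protein-peptide binding signal by more than 50% relative to plate controls in a single-dose test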;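 also: His-tagged Mcl-1 with rhodamine Noxa BH3 peptide and terbium anti-His antibody; 0% = Mcl-1 plus Noxa peptide wells and 100% = peptide-only wells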
# Mcl1-Bid inh = Mcl-1/Bid interaction inhibition | Q07820 | TR-FRET Mcl-1/Bid-Dy647 peptide binding, 1536-well | inhibition, % at 21.7 µM | hit rate 0.97% among 220,000;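 active = compounds that cut the binding signal by more than half at the single screening dose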;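 also: His-tagged Mcl-1 with europium anti-His antibody binding Bid BH3 peptide; 0% = Mcl-1 plus peptide wells and 100% = peptide-only wells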
# 14-3-3 Bad PPI = disrupts binding of bovine 14-3-3 zeta to phospho-Bad peptide; hit rate 0.71% among 220,000; inhibition, % at 21.7 µM; TR-FRET 14-3-3zeta/Dy647-pBad peptide displacement, 1 h; P63103;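 active = inhibition above about 70%, limit read from the data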;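 also: 0% = full 14-3-3 plus peptide FRET controls and 100% = background without 14-3-3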
# Target sequence (P63103 whole entry, looked up): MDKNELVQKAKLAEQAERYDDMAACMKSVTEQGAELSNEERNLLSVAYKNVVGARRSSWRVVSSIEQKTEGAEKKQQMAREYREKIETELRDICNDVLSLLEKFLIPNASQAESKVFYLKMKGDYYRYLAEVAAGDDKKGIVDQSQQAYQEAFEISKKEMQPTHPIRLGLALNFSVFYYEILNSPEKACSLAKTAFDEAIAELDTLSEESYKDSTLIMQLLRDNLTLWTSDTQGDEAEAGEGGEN
# * = called active by the depositor; . = no result shown; [ ] = another dose, or the depositor's remark. In the library only some 3.4% were active in any assay of this set; here they are far more common.
SMILES,Calpain2 inh,Bim-Mcl-1,NCF1 inh,Mcl1-Noxa inh,Mcl1-Bid inh,14-3-3 Bad PPI
COC(=O)c1ccc(-n2nnnc2SCC(=O)Nc2ccccc2OC)cc1,-14,2,-5,-31,19,13
COc1ccc(Nc2oc(COc3ccc(Cl)cc3)nc2C#N)cc1,-32,-1,-13,9,0,5
CC(CCCC(C)(C)O)NCc1cn[nH]c1-c1ccc2c(c1)OCO2 (stereo unspecified),5,-5,-12,-8,-12,-1
Cc1c(O)ccc(-c2n[nH]c(C(=O)O)c2-c2nc3ccccc3s2)c1O,6,.,-6,20,-50,1
CCN(CC)c1ccc(/C=N/N2CCN(Cc3ccccc3)CC2)cc1,37,-3,-29,75*,-8,5
CCC(C)NC(=O)COC(=O)c1ccc(Cl)cc1O (stereo unspecified),-8,-1,5,-5,-4,-3
CCc1ccc(S(=O)(=O)Nc2cc(SCC(=O)O)c(O)c3ccccc23)cc1,0,4,-2,56*,-29,41
O=C(c1ccc(Cl)cc1)c1oc2ccccc2c1CS(=O)(=O)c1ccccc1,60*,-6,1,-9,14,7
Oc1c(C(c2cccs2)N2CCN(c3ccccc3)CC2)ccc2cccnc12 (stereo unspecified),5,-6,-36,85*,65*,50
COc1ccc(N2C(=S)NC3CS(=O)(=O)CC32)cc1 (stereo unspecified),7,.,-4,1,-9,-3
COc1ccc(C(CCN2CCOCC2)c2c(O)cc(OC)cc2OC)cc1 (stereo unspecified),-13,.,-11,-8,-47,-3
CN(C)c1ccc(/C=C2\SC(=O)N(CCc3nnc(N)s3)C2=O)cc1,-10,.,-137,67*,-109,24
C/C(=N/NC(=O)c1cc2ccccc2cc1O)C1C(=O)c2ccccc2C1=O,-155,3,-77,92*,2,8
CC1=NOC(=O)/C1=C/c1ccc(-c2ccc(Cl)cc2)o1,-13,0,116*,67*,67*,51
Cc1ccccc1-n1c(C)nnc1SCC(=O)NC1CCCc2ccccc21 (stereo unspecified),13,2,-1,8,16,92*[fluorescence artefact?]
Cc1ccc(N2C(=O)N(CC(=O)N3CCOCC3)C(=O)C2C)cc1 (stereo unspecified),24,-2,1,-5,-8,2
CCCCCCCCCCCCS(=O)(=O)CCC(=O)O,-10,.,-10,11,5,6
O=C1NN(c2ccc(Cl)c(Cl)c2)C(=O)/C1=C/c1cccc(OC(=O)c2cccs2)c1,-75,-1,-20,96*,90*,54
O=C(COC(=O)c1cccc(Br)c1)NCCC1=CCCCC1,2,2,-6,-11,-6,-9
O=C(c1ccco1)N1CCN(C(=O)c2ccccc2NS(=O)(=O)c2ccc(F)cc2)CC1,-9,1,-3,12,-16,3
CN(C)C(CNC(=O)c1ccc(S(=O)(=O)N(C)C)cc1)Cc1ccccc1 (stereo unspecified),12,1,-6,4,-9,-2
CCOc1ccc(C2CC(=O)N(Nc3ccc([N+](=O)[O-])cc3[N+](=O)[O-])C2=O)cc1 (stereo unspecified),19,.,0,54*,0,1
COc1ccc(/C(N)=N/OC(=O)C2CCC(=O)N2S(=O)(=O)c2ccc(C)cc2)cc1OC (stereo unspecified),-14,-4,-7,2,-8,-10
CC(=O)OC[C@H]1O[C@@H](n2ncc(=O)[nH]c2=O)[C@H](OC(C)=O)[C@@H]1OC(C)=O,10,0,-2,10,0,71*
C=C(C)CSc1cc(C)c(C#N)c2nc3ccccc3n12,-208,-4,0,50,-9,4
SMILES,Calpain2 inh,Bim-Mcl-1,NCF1 inh,Mcl1-Noxa inh,Mcl1-Bid inh,14-3-3 Bad PPI
CC(=O)c1ccc(Nc2ncnc3c2oc2ccccc23)cc1,-52,-3,-5,30,21,72*
NNC(=O)c1cc2c(ccc3ccccc32)o1,-19,-4,-5,14,-27,-9
O=c1c2c(-c3cccs3)csc2ncn1-n1cccc1,81*,-4,-7,-8,4,17
Cc1nnc(NC(=O)Cn2nc(C)c3ccccc3c2=O)s1,-18,0,-7,20,-17,-5
COc1ccc(CCNC(=O)c2ccc(CNS(=O)(=O)c3ccc(C(C)(C)C)cc3)cc2)cc1OC,-31,-6,-9,17,97*,2
COc1ccc(N2Cc3cccc(C(=O)N4CCN(C(=O)c5ccco5)CC4)c3C2=O)cc1,-116,2,-21,74*,-26,3

# Assay outcomes (PubChem)
